D1 antagonist: blocks dopamine activation of the human D1 receptor. HEK293 TREx D1 cells, calcium flux, dopamine EC80; hits give low values. 3.2% of 360,000 active. activity change, negative = inhibition, % at 10 µM. P21728; in the data active means activity change below about -30%
Target sequence (P21728 whole entry, looked up): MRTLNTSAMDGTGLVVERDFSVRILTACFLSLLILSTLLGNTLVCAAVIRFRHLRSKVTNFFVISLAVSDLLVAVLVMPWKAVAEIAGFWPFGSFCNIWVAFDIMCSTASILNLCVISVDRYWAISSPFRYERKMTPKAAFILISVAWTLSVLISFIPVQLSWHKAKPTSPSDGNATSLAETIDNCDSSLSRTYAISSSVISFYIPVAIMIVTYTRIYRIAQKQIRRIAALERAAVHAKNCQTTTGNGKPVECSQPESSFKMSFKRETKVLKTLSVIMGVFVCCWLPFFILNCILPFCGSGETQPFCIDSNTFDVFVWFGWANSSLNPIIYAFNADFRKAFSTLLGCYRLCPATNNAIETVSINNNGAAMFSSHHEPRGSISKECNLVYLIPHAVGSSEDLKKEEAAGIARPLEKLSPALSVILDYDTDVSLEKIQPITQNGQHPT
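Compound effects on dopamine-evoked calcium signalling were measured in tetracycline-induced HEK293 Trex D1 cells. Dopamine at EC80 followed a 180 s compound pre-read, and fluorescence was tracked kinetically for 180 s more.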
DRD3 antagonist: blocks the human D3 dopamine receptor | P35462 | D3R cells, DiscoveRx beta-arrestin luminescence, antagonist mode; hits give low values | max response, negative = inhibition, % | 2.5% of 360,000 active; in the data active means max response below about -50%; inconclusive means no clear call, values can overlap the other calls
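Cells plated overnight at 1500 cells/well, then exposed to library compounds with dopamine controls for 90 minutes at 37 degrees C. DiscoveRx reagent added for 30–60 minutes at room temperature; luminescence read, quantitative HTS format.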
D1 potentiator: human D1 dopamine receptor positive modulation; HEK293 TREx D1 cells, calcium flux, dopamine EC20 potentiation; 0.036% of 360,000 active; potentiation, % at 10 µM; AID 504651; P21728; in the data active means potentiation above about 30%
DRD3 agonist: agonists of human D3 dopamine receptor. P35462. 0.58% of 410,000 active. AID 652048. D3R DiscoveRx beta-arrestin cells, luminescence, 90 min. max activation, %; in the data active means max activation above about 30%
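Cells at 1500/well, incubated overnight, then treated with pinned compounds (dopamine as control) for 90 min at 37 degrees C. DiscoveRx reagent added for 30 - 60 minutes at room temperature; luminescence read.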
D1 ag: agonists of human D1 dopamine receptor; activation, % at 2 µM; 1% of 360,000 active; P21728; HEK293 T-REx D1 cells, calcium flux, agonist mode; in the data active means activation above about 30%
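Inducible HEK293 T-REx D1 cells, force-coupled to calcium signalling, were plated at 4000 cells/well with tetracycline and held overnight at 30 C. After no-wash calcium dye loading, compound-evoked calcium rise over 180 s flagged agonists.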
Hits are given with their value; – = inactive; ? = inconclusive; · = not tested or not shown; ! = not confirmed by another sample. Shown are actives, neighbours in structure and some others; about 6% of the full set was active somewhere.

SMILES	D1 antagonist	DRD3 antagonist	D1 potentiator	DRD3 agonist	D1 ag
CC(C)CC(=O)N1CCC(N2CCN(c3ccccc3)CC2)CC1	–	?	–	–	–
COC(=O)c1c(C)[nH]c(C(=O)C(C)OC(=O)C2CC(=O)N(c3ccc(C)cc3)C2)c1C (configuration not stated)	–	–	·	–	–
CC(C)(C)NCC(O)(c1ccc(Cl)cc1)c1ccc(Cl)cc1	–	–	–	–	–
CC(=O)N1CCc2c(sc3c2c(=O)n(CCc2ccccc2)c(=O)n3Cc2ccc(F)cc2)C1	–	·	–	–	–
CCOC(=O)c1cc(S(=O)(=O)NCC2CCN(Cc3cccc(C)c3)CC2)cn1C	–	–	–	–	–
COc1ccc(NC(=O)C2CCCN(c3ncnc4c3nc3n4CCCCC3)C2)c(OC)c1 (configuration not stated)	–	·	–	–	–
COc1ccc(C(=O)C2CCCN(Cc3c[nH]c4ccccc34)C2)c(OC)c1 (configuration not stated)	–	-96.0	–	–	–
Cc1ccc(C(=O)N/N=C/c2cccc(OC(=O)/C=C/c3ccco3)c2)cn1	–	–	–	–	–
COC(=O)c1ccccc1NC(=O)Cn1c(-c2nonc2N)nc2ccccc21	-67	–	–	–	–
CCOc1ccccc1C(=O)Nc1ccc(S(=O)(=O)Nc2onc(C)c2C)cc1	–	·	–	–	–
CCNC(=O)C1(C)CCN(C(=O)c2ccc3c(c2)CCO3)C1 (configuration not stated)	·	-51	·	–	·
O=C(CCN1CCc2ccccc2C1)Nc1ccc(F)cc1	·	-66.2	·	–	·
COc1ccc(C(=O)/C=C/Nc2ccc([N+](=O)[O-])cc2C)c(OC)c1	–	–	–	32	–
CCOc1ccccc1Oc1ncnc2c1oc1ccccc12	–	·	–	–	–
COCCCNc1ccn2nc(-c3ccc(OCc4ccccc4)cc3)cc2n1	·	–	·	–	·
CC(C)N(C(=O)CN1CCN(C(=O)C2COc3ccccc3O2)CC1)C(C)C (configuration not stated)	–	–	–	–	–
CCOc1ccc(-c2cc(C(F)(F)F)c(C#N)c(SCC(=O)Nc3ccccc3)n2)cc1	-51.9	·	–	–	31.6
O=C(NCCCN1CCN(c2ccc(F)cc2)CC1)C1CCCN(c2ncnc3c2nc2n3CCCCC2)C1 (configuration not stated)	–	-55	–	–	–
CCN(CC)CCCNC(=O)c1cc(-c2ccc(Cl)c(Cl)c2)on1	–	–	–	–	–
Cc1ccc(NC(=O)/C(C#N)=C/c2ccc(C)s2)c(C)c1	–	–	–	–	43
Cc1nn(CCC(=O)NCc2ccc(N(C)C)cc2)c(=O)c2nn(-c3ccccc3)c(C)c12	-31!	–	–	–	–
O=C(Cn1c(=O)oc2cc(S(=O)(=O)N3CCCC3)ccc21)NCc1ccc(F)cc1	–	–	–	–	–
Cc1noc(C)c1C(=O)Nc1nc(-c2ccc([N+](=O)[O-])cc2)cs1	-51	–	–	–	–
Cc1ccccc1S(=O)(=O)Cc1ccc(C(=O)NCCN2CCN(Cc3ccccc3)CC2)o1	–	-51.3	–	–	–
CCN(CC)S(=O)(=O)c1ccc2[nH]cc(C(=O)NCCN3CCCCCC3)c(=O)c2c1	–	–	–	–	–
SMILES	D1 antagonist	DRD3 antagonist	D1 potentiator	DRD3 agonist	D1 ag
O=C(CNc1cccc2ccccc12)N/N=C/c1ccc(OC(=O)/C=C/c2ccco2)cc1	-70.0	–	–	–	–
Cc1ccccc1Cn1ccc(NC(=O)CCSc2nc(-c3ccco3)cc(C(F)(F)F)n2)n1	–	–	–	–	–
COc1cc(OC)c(NC(=O)c2ccc3c(c2)N(Cc2ccc(C)cc2)CCS3)cc1Cl	–	·	–	–	–
CCC(OC(=O)c1ccco1)C(=O)NCc1ccc(C)cc1 (configuration not stated)	-77	–	–	–	–
CC(=O)c1ccccc1OCCCCN1CCCCC1	–	-77	–	–	–
OC[C@H]1O[C@@H](n2cnc3c(=S)nc[nH]c32)[C@H](O)[C@@H]1O	·	·	·	–	·
C=CCOc1ccc(/C(O)=C2/C(=O)C(=O)N(CCCn3ccnc3)C2c2ccco2)cc1 (configuration not stated)	–	–	–	–	–
O=C(NC1CCN(Cc2ccccc2)CC1)c1cc(S(=O)(=O)N2CCOCC2)ccc1Cl	·	–	·	–	·
CC(=O)Oc1ccc(Cl)cc1/C=C/c1cc(OC(C)=O)c2ccccc2n1	-63	·	–	·	–
CCCc1c(C)nc(N2CCN(c3ccc(F)cc3)CC2)[nH]c1=O	-30	–	–	–	–
O=C(CCOc1ccccc1)N(Cc1cccnc1)c1nc2c(F)cc(F)cc2s1	·	·	–	–	–
Nn1c(SCc2cccc(F)c2)nnc1-c1cccnc1	-31	–	–	–	–
COC(=O)c1ccc(NC(=O)CC2C(=O)N(c3cccc(OC)c3)C(=O)N2Cc2ccco2)cc1 (configuration not stated)	–	·	–	–	–
COc1cc2c(c(OC)c1OC)-c1c(cc3c(c1OC)OCO3)C[C@@H](C)[C@](C)(O)C2	·	·	·	–	·
Cc1ccc(C(C)NC(=S)NCc2ccc(F)cc2)cc1C (configuration not stated)	-31	–	–	–	–
O=C(O)c1ccc2c(c1)C(=O)N([C@H](Cc1ccc(O)cc1)C(=O)O)C2=O	–	·	–	·	–
CCOC(=O)C1(Cc2ccccc2C(F)(F)F)CCN(C(C)CCn2cccn2)CC1 (configuration not stated)	–	-50.5	–	–	–
COc1ccc(-c2coc3c(C(=O)NCc4cccs4)cccc23)c(C)c1	·	?	·	–	·
COC(=O)c1c(SC)nc2ccccc2c1OCc1cc(C)ccc1C	–	·	–	–	31
CCN1C(=O)c2ccccc2Sc2ccc(NC(=O)c3ccc(C)c(F)c3)cc21	-72	·	–	–	–
COc1cccc(C)c1NC(=O)C(OC(=O)CNC(=O)c1ccccc1)c1ccccc1 (configuration not stated)	–	·	–	·	–
Cc1ccc(NS(=O)(=O)c2ccc(C)c(NC(=O)COc3ccccc3)c2)c(C)c1	-46	–	–	–	–
CCN(CC)CCOc1ccc(/C(=C(\Cl)c2ccccc2)c2ccccc2)cc1	·	-65	·	·	·
CCc1nn(-c2ccccc2)c2nc(-c3cccc(OC)c3)c3cc(OC)c(OC)cc3c12	–	·	–	–	–
CCN(CC)CC(C)CNC(=O)c1cc(-c2ccc(Br)s2)nc2ccccc12 (configuration not stated)	–	·	–	–	–
SMILES	D1 antagonist	DRD3 antagonist	D1 potentiator	DRD3 agonist	D1 ag
CCCCCCn1c(/C=C/c2ccccc2)nc2ccccc21	-30.7	·	–	–	–
COc1cc2ccccc2cc1C(=O)N(CCN(C)C)c1nc2c(F)cc(F)cc2s1	-36	–	–	–	–
Cc1cccc(Cc2cnc(NC(=O)c3ccc4c(c3)CC(c3ccccc3)OC4=O)s2)c1 (configuration not stated)	–	·	–	–	–
CC(C)(C)C(=O)Nc1sc2c(c1C#N)CCN(Cc1ccccc1)C2	–	–	–	–	33
O=C1/C(=C/c2ccc(N3CCOCC3)o2)SC(=Nc2ccccc2)N1CCc1c[nH]c2ccccc12	–	-69	–	–	–
COc1cc(/C=C2\SC(=Nc3ccccc3)NC2=O)cc(Cl)c1O	–	?	–	–	156.6
